{"source": "PubChem BioAssay AID686978", "about": "(National Center for Advancing Translational Sciences (NCATS), 2013)", "note": "The campaign covered roughly 420,000 compounds. About 64,000 (15%) were called active. About 27% were inconclusive and are not listed. Calls follow the shape of the dose curve; as a rule, active = well fitted inhibition curve with a large enough effect; inconclusive = small, poorly fitted or top-dose-only effect; inactive = flat fitted curve, though single readings scatter. The list is a sample of the results. Entries that show only a call come without a potency. Potency is read from the fitted curve at half-maximal effect.", "data": [{"assay": "qHTS for Inhibitors of human tyrosyl-DNA phosphodiesterase 1 (TDP1): qHTS in cells in absence of CPT; also: nearly all actives have a fitted effect of over 55% in size", "details": "DT40 Tdp1-/- hTDP1 cells, no CPT, ATP luminescence, 48 h; activity change, negative = growth inhibition: at 46.2 µM (top of the series)", "procedure,_shortened": "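Readout: luminescence from CellTiter-Glo after 30 min in the dark at RT. Cells: DT40 Tdp1-/- with stable hTDP1, 400/well. Exposure: compounds alone, ≥48 hr, 37 °C.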", "values": [{"smiles": "COc1ccc(CCN2CC(C(=O)OCC(=O)NCc3ccccc3Cl)CC2=O)cc1OC", "note": "(stereo not given)", "Potency": "inactive"}, {"smiles": "O=C(Nc1ccccc1Cl)c1ccc2nsnc2c1", "Potency": "inactive"}, {"smiles": "COc1ccc(NC(=O)CCNS(=O)(=O)c2ccc3c(c2)c(=O)n(C)c(=O)n3C)cc1OC", "Potency": "inactive"}, {"smiles": "Cc1oc2ccc(O)c(CN3CCCCC3)c2c1C(=O)Nc1cccc(C(F)(F)F)c1", "Potency": "23.1 µM (active)"}, {"smiles": "COc1ccccc1-c1nnc(NC(=O)c2cccc(N3C(=O)CCC3=O)c2)o1", "Potency": "inactive"}, {"smiles": "Cc1ccc(NC(=O)CN2C(=O)NC(C)(c3ccc(Cl)cc3)C2=O)c(Br)c1", "note": "(stereo not given)", "Potency": "inactive"}, {"smiles": "COC(=O)c1ccc(NC(=O)CN(c2ccc(C)cc2)S(=O)(=O)c2c(C)n[nH]c2C)cc1", "Potency": "inactive"}, {"smiles": "Cc1ccc(N=Cc2c(O)cc(C)oc2=O)c(C)c1", "Potency": "inactive"}, {"smiles": "Cc1ccc(-n2c(SCC(=O)Nc3ccc4c(c3)OCO4)nnc2-c2ccccn2)cc1", "Potency": "inactive"}, {"smiles": "N#Cc1ccc(C(c2ccc(C#N)cc2)n2cncn2)cc1", "activity change, negative = growth inhibition": "-7.38% [at 21.1 µM] (inactive)"}, {"smiles": "O=Cc1ccc(Oc2cccc(C(F)(F)F)c2)nc1", "Potency": "inactive"}, {"smiles": "COc1ccc2nc(Nc3nc4cc5c(cc4s3)OCCO5)sc2c1", "Potency": "inactive"}, {"smiles": "Cc1ccc(C)c(N2CCN(S(=O)(=O)c3ccc4c(c3)C(C(C)C)C(=O)N4)CC2)c1", "note": "(stereo not given)", "Potency": "18.4 µM (active)"}, {"smiles": "Cc1ccc(S(=O)(=O)NCC(=O)Nc2ccc3c(c2)OCCO3)cc1", "Potency": "inactive"}, {"smiles": "COc1ccccc1NC(=O)/C=C/C(N)=O", "Potency": "2.91 µM (active)"}, {"smiles": "CC[C@@H]1CCCCc2ccccc2[C@@H](C(=O)C[C@H](O)CC(C)=O)OC1=O", "Potency": "inactive"}, {"smiles": "Cc1cc(C)n(Cc2cnc(N3CCOCC3)s2)n1", "Potency": "inactive"}, {"smiles": "CN(NC(=O)c1ccccc1F)c1nc(C(F)(F)F)nc2ccccc12", "Potency": "0.206 µM (active)"}, {"smiles": "Cc1ccc(/C=N/NC(=O)CNC(=O)COc2ccccc2)o1", "Potency": "inactive"}, {"smiles": "CCN1CCC(O)(/C=C/c2ccc(C)cc2)C(C(=O)/C=C/c2ccc(C)cc2)C1", "note": "(stereo not given)", "Potency": "4.61 µM (active)"}, {"smiles": "O=C(Nc1ccccc1)/C(=C/c1ccc([N+](=O)[O-])cc1)NC(=O)c1ccccc1", "Potency": "inactive"}, {"smiles": "O=C1COc2ccc(S(=O)(=O)Nc3ccc(OC(F)(F)F)cc3)cc2N1", "Potency": "inactive"}, {"smiles": "Cc1ccc2c(c1)NCC(C(=O)NC1CCC(C)CC1)O2", "note": "(stereo not given)", "Potency": "inactive"}, {"smiles": "Cc1ccc(C)c(NS(=O)(=O)c2c(C)[nH]c(C)c2C(=O)N2CCCCC2)c1", "Potency": "inactive"}, {"smiles": "CC1CCCN(Cc2nc3c(c(=O)n(C)c(=O)n3C)n2CC(=O)c2ccccc2)C1", "note": "(stereo not given)", "Potency": "16.4 µM (active)"}, {"smiles": "CCC(=O)Nc1sc(C(=O)N2CCCCC2)c(C)c1C#N", "Potency": "inactive"}, {"smiles": "O=C(Cc1ccccc1)NNC1CC(=O)N(c2ccc(Br)cc2)C1=O", "note": "(stereo not given)", "Potency": "inactive"}, {"smiles": "CCN(CC)c1ccc(C(=O)c2cnc(/N=C/N(C)C)s2)cc1", "Potency": "inactive"}, {"smiles": "CCc1nc(N2CCN(C(C)=O)CC2)c2c3c(sc2n1)CCCC3", "Potency": "inactive"}, {"smiles": "Cc1cc(-c2ccccc2)nc(N2CCC(C(=O)NC34CC5CC(CC(C5)C3)C4)CC2)n1", "Potency": "inactive"}]}]}
